Compound activity (PubChem BioAssay)
CendR NRP1 mod = alters CendR peptide binding to human NRP-1; FAM-RPARPAR peptide binding to NRP-1, fluorescence polarization; 360,000 tested, 0.85% active; inhibition, % at 25 µM; AID 602438;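 active = inhibition or corrected inhibition above about 18%, plus a signal ratio from 0.5 to 1.5, limit read from the data, passing the limit was not always enough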
sPLA2-III inh = Inhibits HGIII-sPLA2 liposome hydrolysis, primary screen. Q9NZ20. QFRET BODIPY PC-A2 liposome hydrolysis, fluorescence. inhibition, % at 12.2 µM. 370,000 tested, 0.56% active;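 active = inhibition above mean plus 3 SD of compounds lying within the high and low control bounds, cut at about 19% in these data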;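 note: 0% = median of test compound wells and 100% = no enzyme DMSO wells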
ADAM10 inh = inhibits human ADAM10; O14672; recombinant ADAM10, EDANS/DABCYL FRET peptide cleavage, 3 h; inhibition, % at 7 µM; 370,000 tested, 0.62% active; AID 720582;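 active = inhibition above a per-campaign cutoff equal to the mean of compounds falling between control-based bounds plus 3 SD, cut at about 20% in these data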;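 note: 0% = DMSO wells while the 100% control is not disclosed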
proKLK7 act = proKLK7 (human) activation, primary screen. 370,000 tested, 0.9% active. P49862. activation, % at 7 µM. AID 652039. purified proKLK7, EDANS-DABCYL substrate fluorescence; 100% is mature enzyme control, 0% vehicle;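 active = activation above the mean of all tested compounds plus 3 SD, computed per campaign excluding outliers beyond control limits, cut at about 13% in these data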
ADAM17 inh = ADAM17 inhibition, QFRET primary screen; P78536; recombinant ADAM17, EDANS/DABCYL FRET peptide cleavage; inhibition, % at 6.95 µM; 370,000 tested, 0.83% active;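 active = inhibition above the mean of compounds lying between control limits plus 3 SD, set per campaign, cut at about 8.5% in these data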;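 note: 0% = DMSO-only wells as the low control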
Target sequence (P78536 215-824 limits assumed): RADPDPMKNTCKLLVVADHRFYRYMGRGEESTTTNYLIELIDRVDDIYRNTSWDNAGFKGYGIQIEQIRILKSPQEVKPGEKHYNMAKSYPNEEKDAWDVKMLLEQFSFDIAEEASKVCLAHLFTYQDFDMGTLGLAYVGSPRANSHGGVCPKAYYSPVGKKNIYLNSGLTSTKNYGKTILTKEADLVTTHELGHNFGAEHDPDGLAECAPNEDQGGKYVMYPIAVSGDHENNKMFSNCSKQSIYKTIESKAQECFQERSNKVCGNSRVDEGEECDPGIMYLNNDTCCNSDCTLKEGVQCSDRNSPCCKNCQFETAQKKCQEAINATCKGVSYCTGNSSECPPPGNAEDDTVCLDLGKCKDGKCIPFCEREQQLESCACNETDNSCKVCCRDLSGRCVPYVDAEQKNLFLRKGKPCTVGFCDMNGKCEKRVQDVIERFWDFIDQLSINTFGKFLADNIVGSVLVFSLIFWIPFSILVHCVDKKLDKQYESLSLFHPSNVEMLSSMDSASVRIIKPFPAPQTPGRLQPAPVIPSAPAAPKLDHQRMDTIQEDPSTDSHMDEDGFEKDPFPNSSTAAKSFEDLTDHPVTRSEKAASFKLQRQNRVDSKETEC
The depositor's hits bear a star; i = inactive; x = not tested or not shown. Compounds with a hit are over-represented: about 3.4% of the library has one in this group of screens.

SMILES	CendR NRP1 mod	sPLA2-III inh	ADAM10 inh	proKLK7 act	ADAM17 inh
COc1ccccc1N=C1SC(C(=O)Nc2cccc(Cl)c2Cl)C(N)=C1C(N)=O (stereo unspecified)	-0.9	4.4	1.2	-0.4	-5.1
COc1ccccc1NS(=O)(=O)c1cc(NC(=O)c2ccc3c(c2)OCCO3)ccc1C	29.8*	-13.6	9.4	-0.3	3.3
CC1CC(C)CN(CCCNC(=O)CN2C(=O)CSc3ccc(S(=O)(=O)N4CCOCC4)cc32)C1 (stereo unspecified)	18.8*	0.8	0.6	0.7	-8.9
COCCNC(=O)/C(C#N)=C/c1cc(C)n(-c2ccc(C)cc2)c1C	26.6*	2.3	-35.9	1.1	-11.2
Cc1ccc(S(=O)(=O)Oc2ccc(N3C(=O)C4C5CCC(C5)C4C3=O)cc2)cc1 (stereo unspecified)	23.7*	-4.0	-10.2	-0.1	-4.2
O=C(CCC(=O)Nc1ccccc1Cl)NN=C1CCCC1	21.9*	-2.0	-2.0	0.2	-0.3
O=C1CCc2cc(S(=O)(=O)N3CCN(Cc4cccc5c4OCO5)CC3)ccc2N1	x	9.4	-4.5	0.3	-1.5
CCN1/C(=C/c2ccc3ccccc3[n+]2CC)C=Cc2ccccc21	-66.0	32.6*	-10.9	0.4	0.3
COc1ccc(S(=O)(=O)N2CCCCC2)cc1NC(=O)c1c(F)cccc1Cl	25.7*	4.5	-2.4	-0.8	-4.2
CC(C)CC(COCc1ccc([N+](=O)[O-])cc1)N1CCN(C(=O)c2ccc(C(F)(F)F)cc2)CCC1=O (stereo unspecified)	22.6*	-11.9	8.4	0.4	0.7
CCCCCCCCCCCCN1[C@@H](CC(=O)O)c2cc(C(F)(F)F)ccc2S1(=O)=O	-51.0	-26.4	21.8*	-0.1	2.5
O=C(NCc1n[nH]c(=S)n1-c1ccc(Cl)c(Cl)c1)c1ccc(S(=O)(=O)N2CCCCC2)cc1	-2.2	-5.7	8.8	-0.3	6.2
Cc1ccc2ccc(C(Nc3ccccn3)c3ccccc3)c(O)c2n1 (stereo unspecified)	6.5	16.0	24.6*	0.8	7.7
Cc1onc(C(=O)N2CCN(C(c3ccc(F)cc3)c3ccc(F)cc3)CC2)c1[N+](=O)[O-]	x	-40.8	10.2	x	3.2
O=C(N[C@H](C(=O)N1CCC[C@H]1C(=O)NC1CCCC1)c1ccccc1)C1CCCC1	x	8.0	-14.1	0.2	-4.7
Cc1c(C(=O)/C=C/N(C)C)nnn1-c1ccc(F)c(Cl)c1	38.2*	7.4	-12.6	-1.5	-1.1
O=C(O)c1ccccc1SCC(=O)N1CCOCC1	4.6	4.9	-8.1	-0.1	-1.0
CC1(C(=O)NS(=O)(=O)c2ccccc2Cl)CCN1C(=O)CC1CC1 (stereo unspecified)	27.6*	0.2	-4.2	-0.2	-1.8
Cc1cc(Br)cn2c(Cc3ccsc3)c(C3CCCCC3)nc12	35.1*	x	x	x	x
CC(C)[C@H](NC(=O)OCc1ccccc1)C(=O)OCC(=O)c1ccccc1	-7.0	-13.8	-5.9	-0.4	0.2
COc1ccc(NC(=O)CN(C)C(=O)CSc2ccc3c(c2)OCCO3)cc1	3.7	-2.9	2.1	1.1	5.0
O=C(OCc1cn(Cc2cccc(F)c2F)nn1)N1CCOCC1	x	12.9	-6.0	-0.3	-7.2
COc1ccc(N2CCN(S(=O)(=O)c3c(C)noc3/C=C/N(C)C)CC2)cc1	9.6	10.1	-2.9	-0.5	-3.8
C[C@@H]1OC(C2CCCCC2)N(C)[C@H]2C[C@H]3c4[nH]c5c(-c6ccc7c(c6)OCO7)cccc5c4CCN3C[C@@H]12 (stereo partly specified)	x	0.5	-12.5	0.5	-5.7
Cc1ccc2nc(NNC(=O)c3ccc(S(=O)(=O)N4CCc5ccccc5C4)cc3)sc2c1	7.4	32.6*	5.0	-0.8	5.2
SMILES	CendR NRP1 mod	sPLA2-III inh	ADAM10 inh	proKLK7 act	ADAM17 inh
Cn1c(COc2ccc(F)cc2)nc2ccccc21	23.3*	-0.1	-5.8	1.0	1.4
CCOC(=O)CC(=O)CSc1nc(CC)c(C)cc1C#N	-8.7	10.5	-5.1	6.3	-12.4
C[C@@H]1CN([C@@H](C)CO)C(=O)Cc2cc(NS(=O)(=O)c3ccccc3)ccc2O[C@H]1CN(C)S(C)(=O)=O	20.7*	1.0	-2.5	0.0	0.9
Cc1cccn2c(=O)c3cc(C(=O)NCc4ccco4)c(=N)n(CCc4ccccc4)c3nc12	-37.6	-3.3	i	18.2*	-481.9
CCCCOCCCNC(=O)C[C@@H]1C(=O)N(Cc2ccc(OC)cc2)C2=CCN(C(=O)OC(C)(C)C)C[C@]21C(=O)OCC	x	-1.8	-1.6	0.6	-4.1
O=C(CSc1nnc(-c2ccccc2)n1Cc1ccco1)Nc1ccc(Oc2ccccc2)cc1	x	-2.3	-4.5	0.4	0.3
COCCCNC(=O)C[C@H]1C[C@@]2(C(=O)OC)C(=C[C@H](C(C)C)O[C@@H]2C2CC2)N(Cc2ccc3c(c2)OCO3)C1=O	x	-3.9	3.4	-0.2	0.8
CN(Cc1ccccc1)C(=O)OCc1cn(Cc2ccc(F)cc2F)nn1	x	-1.7	-0.1	0.1	-5.6
CC1OC(CC(=O)O)CC2=C1C(=O)c1c(O)cccc1C2=O (stereo unspecified)	34.6*	7.8	-18.5	1.8	-4.1
COC(=O)C1=C(C)N(C)C(=NCc2ccc(OC)cc2)NC1c1ccccc1 (stereo unspecified)	x	14.0	-4.2	0.0	-5.3
CCCCC1=CC2=CC(=O)C(C)(OC(=O)CC)C(=O)C2=CN1Cc1ccc(OC)cc1 (stereo unspecified)	35.2*	-7.2	-84.8	-2.0	-23.0
COc1cc(O)c(C(CC(=O)N2CCOCC2)c2ccc(N(C)C)cc2)c(OC)c1 (stereo unspecified)	24.1*	8.2	2.8	-0.5	-1.6
CC(C)Oc1ccc(CNC(=O)c2ccc3c(c2)N(C)CCS3)cc1	-3.2	-2.6	i	-21.9	-456.4
N#CC(c1ccc(Cl)cc1)c1nc2ccccc2nc1C(F)(F)F (stereo unspecified)	16.4	15.1	7.7	-0.4	4.0
S=c1[nH]nc(-c2cc(-c3ccccc3)n[nH]2)n1N=Cc1cccc(Oc2ccccc2)c1	x	14.4	7.0	-0.1	1.5
O=C(O)c1cccc(NC(CNS(=O)(=O)c2ccc(Cl)cc2)c2ccccc2)c1 (stereo unspecified)	17.9	-53.4	-5.5	0.4	-4.0
CC(C)C(=O)N1CCC(n2nccc2NC(=O)CCOc2ccccc2)CC1	0.0	1.8	-10.5	-0.1	-6.6
COC(=O)c1cc(C)nc2c1C(=O)C(=O)C=C2N1CCOCC1	28.7*	-1.7	2.0	0.2	0.3
Cc1c(CC(=O)O)c(=O)oc2c(C)c3occ(-c4ccccc4)c3cc12	45.2*	-3.3	-31.4	-2.9	-16.9
CC(C)(C)OC(=O)NCCc1ccccc1/C=C/S(=O)(=O)NC1CCCC1	x	9.8	-9.8	0.7	-3.1
O=C1c2cccc3c([N+](=O)[O-])ccc(c23)C(=O)N1Cc1cccnc1	69.0*	-4.7	-16.7	-0.5	-4.6
Cc1cccc(C)c1NC(=O)CNCC(=O)Nc1c(C)cccc1C	5.3	9.1	-6.3	-0.7	-2.5
